dFosB activator = mouse delta FosB homodimer activation. purified delta FosB, TAMRA-CDK5 oligo fluorescence polarization; percent of positive-control signal above neutral wells. activation, % at 25 µM. 340,000 compounds, 0.99% hits. AID 493131;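 active = mean activation above about 17%, with every replicate also reaching it, limit read from the data, passing the limit was not always enough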
MEKK2 mut-MEK5 = signal of MEK5 binding to mutant human MEKK2 PB1 domain; bead flow cytometry, Alexa488-MEK5 binding to MEKK2 mutant; 290,000 compounds, 0.35% hits; AID 1530; percent response, % at 10 µM; in the data active = percent response above about 24%, passing the limit was not always enough
MEKK3 PB1 HTS = MEKK3-MEK5 PB1 interaction, increase or decrease. Q99759. bead-based flow cytometry, Alexa488-MEK5 binding to MEKK3; actives lie on both sides; 0 = blocked by unlabeled MEK5, 100 = vehicle. binding response (% of control), % at 10 µM. 290,000 compounds, 1.4% hits;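 active = binding response more than 3 SD above or below the average of its plate-row segment, actives on both sides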;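 note: Alexa488 bead fluorescence after subtracting the streptavidin-only scavenger bead signal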
Target sequence (Q99759 whole entry, looked up): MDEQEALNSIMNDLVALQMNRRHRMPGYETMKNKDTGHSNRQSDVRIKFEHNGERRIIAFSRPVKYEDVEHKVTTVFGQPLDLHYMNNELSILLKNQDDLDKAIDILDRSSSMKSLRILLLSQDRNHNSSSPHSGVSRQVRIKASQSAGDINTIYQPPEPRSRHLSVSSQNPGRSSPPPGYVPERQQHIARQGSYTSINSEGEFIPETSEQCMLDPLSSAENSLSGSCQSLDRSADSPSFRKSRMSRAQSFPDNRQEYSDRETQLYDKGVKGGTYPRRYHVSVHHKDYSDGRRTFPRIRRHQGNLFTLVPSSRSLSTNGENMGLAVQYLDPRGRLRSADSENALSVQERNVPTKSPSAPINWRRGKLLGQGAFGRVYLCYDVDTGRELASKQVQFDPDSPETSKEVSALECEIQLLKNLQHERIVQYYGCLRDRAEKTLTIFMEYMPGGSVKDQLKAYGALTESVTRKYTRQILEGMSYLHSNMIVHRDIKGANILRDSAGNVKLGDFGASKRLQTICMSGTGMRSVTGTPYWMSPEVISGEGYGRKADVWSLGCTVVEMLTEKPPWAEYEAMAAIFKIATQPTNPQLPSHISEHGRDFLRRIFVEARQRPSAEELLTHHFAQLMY
FID counter = fluorescent intercalator displacement, NS3 helicase counter-screen | 290,000 compounds, 0.17% hits | inhibition, % at 7.9 µM | AID 1845 | DNA fluorescent intercalator displacement, fluorescence; in the data active = inhibition above about 37%;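 note: 0% = vehicle and 100% = reference compound; higher means more ethidium bromide displaced from hairpin DNA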
MEKK2wt PB1 HTS = raises or lowers MEK5 binding to wildtype human MEKK2 PB1 domain; bead flow cytometry, Alexa488-MEK5 binding to MEKK2 WT; actives lie on both sides; binding response (% of control), % at 10 µM; 290,000 compounds, 1.1% hits; in the data active = binding response below about 67% or above about 130%
* = called active by the depositor; ? = inconclusive; . = no result shown; [ ] = dose if it differs, or a comment. The list is not random: actives were taken first. Their share in the collection is about 2.9%.

SMILES	dFosB activator	MEKK2 mut-MEK5	MEKK3 PB1 HTS	FID counter	MEKK2wt PB1 HTS
O=C(COc1cccc2cccnc12)N1CCc2ccccc21	-2.0	-9.0	101.0	-13.2	91.0
CCN(CC)S(=O)(=O)c1ccc(N2CCN(C)CC2)c(NC(=O)Nc2ccc(C)cc2)c1	-3.9	15.0	106.0	22.7	146.0*
Cc1cccc(OCc2nnc(SCC(=O)N3c4ccccc4Sc4ccc(Cl)cc43)o2)c1	3.4	-6.0	93.0	0.7	83.0
COc1ccc(C(=O)Nc2nnc(CC(=O)N/N=C/c3ccc(O)cc3O)s2)cc1	35.5*	3.0	105.0	-8.4	108.0
Cc1ccc(C)c(NC(=S)NCCSc2ccc(Cl)cc2)c1	-11.8	-2.0	74.0	-8.2	95.0
CN(C)c1cc(NC(=O)CNC(C)(C)C)c2ccccc2n1	11.4	1.0	91.0	52.8*	96.0
CC1CCCCC1NC(=O)CCNS(=O)(=O)c1ccc(Cl)cc1 (stereo unspecified)	-5.7	-3.0	96.0	-30.6	98.0
COc1cc(N(C)C)ccc1C=c1c2ccccc2n2c1cc(-c1ccccc1)[n+]2C	234.5*	.	.	.	.
CCN1CCN(c2nc(Nc3ccc(NC(C)=O)cc3)nc(Nc3ccc(NC(C)=O)cc3)n2)CC1	72.9*	-26.0	89.0	-0.9	84.0
O=c1[nH]c(N/N=C\c2ccc3c(c2)OCO3)nc2ccccc12	34.4*	-3.0	99.0	-10.3	98.0
N=C1CCCN1CC(=O)c1cccs1	3.8	0.0	105.0	-7.9	103.0
O=C(Nc1ccc(Cl)cc1)Nc1ccc2c(c1)OCO2	1.9	10.0	108.0	0.7	106.0
CNc1nn(-c2cccc(Cl)c2)nc1N	4.1	8.0	104.0	12.6	-1.0*
O=C(Cn1c2ccccc2c(=O)c2cc([N+](=O)[O-])ccc21)Nc1ccccc1Cl	62.8*	0.0	125.0	-0.5	102.0
C=CCOc1ccc(CN(C)CC(O)COc2ccc(CCC(C)=O)cc2)cc1 (stereo unspecified)	-3.8	-3.0	99.0	7.9	99.0
CC1=C(C(=O)Nc2ccccc2)C(c2ccc(C)cc2)N=C(Nc2nc3ccccc3o2)N1 (stereo unspecified)	41.9*	-1.0	95.0	-2.5	95.0
CCN1CCN(Cc2ccc(NC(=O)c3cc(NC(=O)C4=NN(c5ccccc5)C(=O)C4)cc(OC)c3)cc2C(F)(F)F)CC1	60.2*	5.0	93.0	.	96.0
CCOC(=O)CCCCC(=O)c1[nH]c(=O)[nH]c1CSc1nnc2c3ccccc3n(C(C)C)c2n1	?	0.0	131.0*	-17.5	108.0
COc1ccc2cc3c(nc2c1)OCC3	-0.3	12.0	106.0	-4.6	109.0
Nc1ccc2nc(CCCCCCc3nc4ccc(N)cc4[nH]3)[nH]c2c1	5.2	1.0	83.0	20.6	108.0
Cc1cccc(NC(=S)NC2CC3CCCC(C2)N3Cc2ccccc2)c1C (stereo unspecified)	-5.1	38.0	73.0	14.3	131.0
Nc1ccc(Cn2ccc3c4c(N)nc(N)nc4ccc32)cc1	157.8*	.	.	.	.
COc1cc(NC(=O)C(=O)NCCN2CCNCC2)c(OC)cc1Cl	-3.1	4.0	104.0	3.6	113.0
C/C(=N\NC(=O)c1c(Cl)c(C)nn1C)c1cccc(NC(=O)c2cccc(F)c2)c1	-6.7	7.0	103.0	-45.3	107.0
CCc1ccc(/C=C2/SC(=S)N(CC(=O)Nc3nc4ccccc4s3)C2=O)cc1	28.5*	7.0	106.0	0.3	102.0
SMILES	dFosB activator	MEKK2 mut-MEK5	MEKK3 PB1 HTS	FID counter	MEKK2wt PB1 HTS
CNc1snc(C)c1C(=O)OCC(=O)N(C)Cc1ccccc1	-1.8	.	.	.	.
CCC(C(=O)O)P(=O)(c1ccc(Cl)cc1)c1ccc(Cl)cc1 (stereo unspecified)	-0.5	-10.0	99.0	-10.3	97.0
Cc1cc2cc(CNC(=O)c3ccc(Br)o3)ccc2[nH]1	-6.2	1.0	68.0	.	53.0*[inhibitor]
Cc1ccccc1NC(=S)NCCSc1ccc(Cl)cc1	-9.0	1.0	99.0	48.8*	97.0
CN(C)[C@@H]1C(=O)C(C(=O)NCN2CCCC2)=C(O)[C@@]2(O)C(=O)C3=C(O)c4c(O)cccc4[C@@](C)(O)C3CC12 (stereo partly specified)	.	-11.0	63.0	-15.5	26.0*[inhibitor]
CCCCCOC(=O)Cn1c(=O)oc2ccccc21	-9.8	7.0	105.0	-11.2	109.0
COc1ccc(CC(=O)Nc2cccc(-c3ccc4nnc(C)n4n3)c2)cc1	72.7*	-1.0	109.0	-7.8	105.0
O=C(CCCN1C(=O)/C(=C/c2cccc(Br)c2)SC1=S)Nc1cccnc1	21.9*	8.0	103.0	-9.6	104.0
COc1ccc2c(c1)CC/C(=C\C=C\c1ccccc1OC)C2=O	-9.0	-3.0	78.0	-7.4	61.0
COc1ccc(CNC(=O)Nc2cccc(Cl)c2)cc1	24.4*	1.0	103.0	-2.4	103.0
CCN(CC)CCCNc1nc2ccccc2c2[nH]c3ccc(OC)cc3c12	77.8*	.	.	.	.
CCn1cc(C(=O)NCCCN(C)C)c(=O)c2cc(F)c(N3CCN(C)CC3)cc21	-0.7	2.0	105.0	68.4*	111.0
C=CCn1c(SCC(=O)Nc2cc3oc4ccccc4c3cc2OC)nnc1-c1cnccn1	2.9	11.0	110.0	-0.5	140.0*
COc1ccc(C(C)=O)cc1COC(=O)c1cc(C)nc2ccccc12	-6.7	0.0	106.0	-12.7	100.0
CCOc1cc(CNC(C)(C)C)ccc1OCC(=O)Nc1cccc(C(F)(F)F)c1	-2.4	15.0	102.0	38.4*	117.0
O=C(Nc1cccc(O)c1)c1cccc(C(=O)Nc2cccc(O)c2)c1	-5.9	0.0	106.0	-6.3	104.0
Cc1ccc(C(=O)NCC(=O)OCC(=O)N(CC(C)C)c2c(N)n(Cc3ccccc3)c(=O)[nH]c2=O)cc1C	-2.8	.	.	.	.
CCOC(=O)C1(CCSC)NC(c2ccco2)C2C(=O)N(C)C(=O)C21 (stereo unspecified)	-5.3	0.0	97.0	-3.3	95.0
CCN(CC)C(=O)Cn1cc(C(=O)C(=O)NCc2ccccn2)c2ccccc21	-8.8	-3.0	100.0	-32.8	105.0
COc1ccc2nc3cc(Cl)ccc3c(Nc3ccc(O)c(CN4CCN(C)CC4)c3)c2c1	124.5*	.	.	.	.
Cc1nc2ccc(N)cc2c(=O)n1Cc1ccc(Cl)cc1	-6.6	2.0	100.0	-6.1	102.0
Cc1ccc(-c2nnn(CC(=O)N(c3ccc4c(c3)OCCO4)C(C(=O)NCC3CCCO3)c3ccc(F)cc3)n2)o1 (stereo unspecified)	-2.2	-2.0	96.0	-27.3	96.0
O=C(O)CC(NC(=O)C(c1ccccc1)c1ccccc1)c1cccc([N+](=O)[O-])c1 (stereo unspecified)	2.6	-2.0	94.0	-30.3	88.0
Cc1ccc2c(c1)C=CC(C)(C)S2=O (stereo unspecified)	-6.7	2.0	130.0*	-12.1	101.0
Cc1cc(C)cc(NC(=O)CCn2c(=S)[nH]c3ccccc3c2=O)c1	30.2*	4.0	103.0	-12.1	104.0
COCCCNc1oc(COc2ccc(Cl)cc2Cl)nc1C#N	3.5	-3.0	97.0	-13.7	100.0

From PubChem
